# Most compounds without a hit are left out; they make up all but 2.4% or so of the library.
# Anthrax LT inh: blocks cellular internalization of anthrax lethal toxin; Cells, anthrax lethal toxin internalization, FRET ratio (460/530); Potency, µM (titrated, usually from 40 µM), for inactives: at the top dose activity change, negative = inhibition, hits mostly inhibitors; actives 0.67% (n = 70,000); further: on the % scale 0 is the no-effect control and ±100 the full control effect; nearly all actives have a fitted effect of over 50% in size
# Prx2 Sm inh: blocks S. mansoni peroxiredoxin 2 enzymatic activity; Potency, µM; S. mansoni Prx2 activity coupled to TGR/GSH (TGR is thioredoxin glutathione reductase), NADPH fluorescence loss, qHTS; actives 0.07% (n = 65,000)
#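 Prx2 inhibition was measured as reduced NADPH consumption when electrons flowed from NADPH through TGR and glutathione to Prx2 and H2O2. Plates were read kinetically over 8 min; enzyme reagents were held at 4 deg C during dispensing.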
# AmpC inh det: blocks E. coli AmpC beta-lactamase in presence of detergent. purified AmpC, nitrocefin hydrolysis with detergent. actives 0.09% (n = 71,000). P00811. Potency, µM (series often up to 28.7 µM), for the others: at the highest dose activity change, negative = inhibition; active means well fitted curve in the direction sought with a large enough effect; inconclusive means small, poorly fitted or top-dose-only effect; further: on the % scale 0 is the no-effect control and ±100 the full control effect
# Target sequence (P00811 whole entry, looked up): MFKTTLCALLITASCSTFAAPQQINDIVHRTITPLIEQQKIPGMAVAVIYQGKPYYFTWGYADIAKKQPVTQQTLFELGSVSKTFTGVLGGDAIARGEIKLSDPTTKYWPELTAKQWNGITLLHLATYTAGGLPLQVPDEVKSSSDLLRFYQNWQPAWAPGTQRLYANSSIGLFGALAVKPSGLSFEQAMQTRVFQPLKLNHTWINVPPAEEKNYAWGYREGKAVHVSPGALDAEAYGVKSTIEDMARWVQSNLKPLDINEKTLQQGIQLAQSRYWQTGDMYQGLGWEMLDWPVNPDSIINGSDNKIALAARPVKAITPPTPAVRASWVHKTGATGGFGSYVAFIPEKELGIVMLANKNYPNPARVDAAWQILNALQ
#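 E. coli AmpC (5.3 nM) in 20 mM phosphate pH 7.0 with 0.01% Triton X-100, preincubated 15 min RT with compound; nitrocefin (2 uL of 800 uM stock) hydrolysis followed by 480 nm absorbance every 20 s over 4 min.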
# AmpC inh no det: inhibitors of E. coli AmpC beta-lactamase without detergent | actives 1.8% (n = 71,000) | AID 585 | P00811 | Potency, µM (titrated, usually from 28.7 µM), for inactives: at the highest dose activity change, negative = inhibition | AmpC nitrocefin hydrolysis, absorbance 480 nm, no detergent; further: % of control where 0% means no effect
#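 Enzyme, pH 7.0 phosphate. Compound titrations were pre-incubated with AmpC for 15 min at room temperature before nitrocefin (stock 800 uM) addition; product formation was recorded at 480 nm every 20 s for 4 min.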
# * hit, by the source's call; u = inconclusive; x = no result given; [ ] = dose if it differs, or a comment. Unless noted, the call rests on the fitted dose curve. Potency means the concentration at half of the fitted maximal effect.
SMILES,Anthrax LT inh,Prx2 Sm inh,AmpC inh det,AmpC inh no det
CCN(CC)S(=O)(=O)c1ccc(NC2c3ccccc3C(=O)N2Cc2ccc3c(c2)OCO3)cc1 (stereo not drawn),u,>57,15%,4µM*[single pt active]
O=C(O)CC(CC(=O)Nc1nncs1)c1ccccc1 (stereo not drawn),4%,>57,-5%,-21%
COc1ccc(OC)c(NC2c3ccccc3C(=O)N2Cc2ccc3c(c2)OCO3)c1 (stereo not drawn),u,>57,15%,4µM*[single pt active]
COCCn1c(=O)c(-c2ccc(Cl)cc2)nc2cnc(Oc3ccccc3)nc21,u,>57,-2%,6%
CC[C@H](C(=O)[C@H](C)[C@H](O)[C@H](C)CCc1ccc(C)c(O)c1C(=O)O)[C@H]1O[C@](CC)([C@@H]2CC[C@@](O)(CC)[C@H](C)O2)C[C@H]1C,0.32µM*,>57,-3%[12.8 µM],11%[12.8 µM]
CC1CCN(S(=O)(=O)N2CCC(C(=O)N3CCC(N(C)CC4CCCO4)CC3)CC2)CC1 (stereo not drawn),4%,>57,16%,4µM*[single pt active]
Cc1nc2cnc(N(C)C)nc2n(C)c1=O,u,>57,-1%,22%
Cc1cccc(N2CCN(C(=O)c3cc4c(C)nc5ccccc5c4o3)CC2)c1C,10µM*,>57,4%,113%
CN1CCN(c2ncc3nc(-c4ccc(Cl)cc4)c(=O)n(CCC#N)c3n2)CC1,u,>57,0%,112%
O=C(NCc1ccccc1Cl)C1CCN(C(=O)c2sccc2-n2cccc2)CC1,13µM*,>57,4%,25%
O=C(NCCc1ccccc1)C1CCCN(S(=O)(=O)c2cccnc2)C1 (stereo not drawn),-1%,>57,-1%,3%
Cc1ccc(CNc2ccc(N3CCOCC3)cc2)s1,-12%,>57,-5%,39%
O=C(O)CCc1c2ccc(=O)c(O)c-2oc2c(O)c(O)ccc12,-26%[8 µM],>57,-26%[5.75 µM],2.5µM*
CCN(CC)CCNC(=O)c1cc2c(-c3ccc(Cl)cc3)nn(C)c2s1,10µM*,>57,5%,4µM*[single pt active]
CCCCCCNC(=O)c1c(O)c2ccccc2[nH]c1=O,22%,>57,2%,13µM*
CC(C)CCOC(=O)C1C2C=CC3(CN(Cc4cccs4)C(=O)C13)O2 (stereo not drawn),-9%,>57,9%,4µM*[single pt active]
COc1ccc2c(CC(=O)Nc3ccc(OC)c(NS(=O)(=O)c4ccc(F)cc4)c3)coc2c1,10µM*,>57,-3%,u
CC1CCCN(S(=O)(=O)c2ccc(NC(=O)Cn3nnc(-c4ccccc4F)n3)cc2)C1 (stereo not drawn),-26%,>57,15%,16µM*
O=C(Nc1ccc2nc(C3CC3)n(Cc3ccc(F)cc3)c(=O)c2c1)c1ccco1,-18%,>57,3%,38%
CCc1ccc(N2CC34C=CC(O3)C(C(=O)OC(C)C)C4C2=O)cc1 (stereo not drawn),17%,>57,6%,3.2µM*[single pt active]
CCCC1(CCC)C(=O)NC(=NCc2ccccc2)NC1=O,13µM*,>57,1%,-10%
C[C@@H]1CC[C@H]2C(=O)O[C@H](CN=[N+]=[N-])CN2[C@@H]1c1ccc(Br)cc1,3%[8 µM],x,x,x
CCOc1cccc(-c2nnc3sc(COc4ccc(Cl)cc4)nn23)c1,-3%,>57,-1%,7.9µM*
O=C(CC1Oc2ccccc2NC1=O)NC1CC1 (stereo not drawn),0%,>57,11%,1%
Cn1nnnc1SCC1=C(C(=O)O)N2C(=O)[C@@H](NC(=O)[C@@H](O)c3ccccc3)[C@@H]2SC1,0%[3.58 µM],>57,-3%[12.8 µM],-18%[12.8 µM]
SMILES,Anthrax LT inh,Prx2 Sm inh,AmpC inh det,AmpC inh no det
O=C(O)c1cc[c]([Hg][Cl])cc1,u,0.44*,-8%,-10%
COc1cccc(-n2c(Cc3cc(=O)[nH]c(=O)[nH]3)nnc2SCC(=O)N2CCC(C)CC2)c1,14%,>57,-1%,8%
CN(C)CC[C@@H](C(=O)C(C)(C)C)c1ccccn1,1%[8 µM],>57,-6%[5.75 µM],2%[5.75 µM]
Cc1cc(C(=O)N[C@@H](c2ccccc2)[C@]2(C)C[C@H]2[C@@H](C)C(=O)Nc2ccc3ccccc3c2)n(C)n1,-36%,>57,-3%,105%
CCCOc1ccc(Cc2nn3c(=O)/c(=C/c4ccco4)sc3nc2=O)cc1,-1%,>57,-2%,10µM*[single pt active]
O=C(Cc1cc(=O)[nH]c(=O)[nH]1)NCC1CCCO1 (stereo not drawn),4µM*,>57,9%,71%
Clc1ccc(-n2nnnc2Sc2ncnc3sccc23)cc1,6.3µM*,u,-5%,-8%
Nc1cccc(-c2nc3ccc(N)cc3s2)c1,u,>57,-3%,4%
c1ccc(CN2CCN(CCCNc3ccc4nnc(-c5ccccc5)n4n3)CC2)cc1,u,>57,8%,120%
O=c1c(-c2ccc(Cl)cc2)coc2c(CN3CCOCC3)c(O)ccc12,6.3µM*,x,9%,-5%
O=C(NCCc1ccccc1)C1CCCN(S(=O)(=O)c2cnc[nH]2)C1 (stereo not drawn),-3%,>57,4%,4%
CCNc1ncc2nc(CCc3ccccc3)c(=O)n(C)c2n1,u,>57,3%,14%
Cc1onc(-c2c(F)cccc2Cl)c1C(=O)NCc1cccs1,11%,>57,-2%,-3%
CCOC(=O)N1CCC(NC(=O)C2CCCN(Cc3nc(-c4cccc(Cl)c4)oc3C)C2)CC1 (stereo not drawn),u,>57,10%,90%
CN1CCN(c2ccc(N)c(N3CCN(C)CC3)c2)CC1,13µM*,>57,11%,10%
C[C@H](NC[C@H](O)CP(=O)(O)Cc1ccccc1)c1ccc(Cl)c(Cl)c1,-16%,>57,-3%,46%
N[C@H](CS(=O)O)C(=O)O,-3%,>57,2%,6%
Cc1nonc1NC(=O)CSc1nc2cc(Cl)ccc2c2c1CCCC2,-20%,>57,-4%,13µM*
Cc1noc(C)c1C(=O)N1CCC2(CCCN(c3ncccn3)C2)CC1,u,>57,-4%,3%
CCOC(=O)C1CCCN(c2c(N3CCC(N4CCCCC4)CC3)c(=O)c2=O)C1 (stereo not drawn),-22%,>57,13%,4µM*[single pt active]
CCSc1ccc2c(c1)N(CCCN1CCN(C)CC1)c1ccccc1S2,15%[3.58 µM],>57,-3%[12.8 µM],57%[12.8 µM]
CC(C)(C)OC(=O)N[C@@H](Cc1ccccc1)c1nnc(S(=O)(=O)Cc2ccccc2)o1,7.9µM*,x,13µM*,3.2µM*
Cn1cccc1Cc1nnc(SCC(=O)N2CCOCC2)n1-c1ccc(F)cc1,0%,>57,14%,4µM*[single pt active]
CCOC(=O)N1CCN(S(=O)(=O)c2ccc(C)c(C)c2C)CC1,17%,>57,-9%,63%
O=C(CSCc1ccco1)c1ccc(Cl)s1,-8%,>57,12%,10µM*
